This is a sample that favours compounds with a hit; in the whole collection about 18% have one here.
RORg inh: qHTS for inhibitors of ROR gamma transcriptional activity | Potency, µM (top dose mostly 53.6 µM), for inactives: at the top dose activity change, negative = inhibition, most hits filed as inhibitors | Drosophila S2 Gal4-RORgamma UAS-luciferase reporter, 20 h | 310,000 compounds, 5.4% hits | AID 2551, 2010; further: potency means the concentration at half of the fitted maximal effect; nearly all actives have a fitted effect of over 60% in size
Target sequence (P51450 whole entry, looked up, the tested form may be a part): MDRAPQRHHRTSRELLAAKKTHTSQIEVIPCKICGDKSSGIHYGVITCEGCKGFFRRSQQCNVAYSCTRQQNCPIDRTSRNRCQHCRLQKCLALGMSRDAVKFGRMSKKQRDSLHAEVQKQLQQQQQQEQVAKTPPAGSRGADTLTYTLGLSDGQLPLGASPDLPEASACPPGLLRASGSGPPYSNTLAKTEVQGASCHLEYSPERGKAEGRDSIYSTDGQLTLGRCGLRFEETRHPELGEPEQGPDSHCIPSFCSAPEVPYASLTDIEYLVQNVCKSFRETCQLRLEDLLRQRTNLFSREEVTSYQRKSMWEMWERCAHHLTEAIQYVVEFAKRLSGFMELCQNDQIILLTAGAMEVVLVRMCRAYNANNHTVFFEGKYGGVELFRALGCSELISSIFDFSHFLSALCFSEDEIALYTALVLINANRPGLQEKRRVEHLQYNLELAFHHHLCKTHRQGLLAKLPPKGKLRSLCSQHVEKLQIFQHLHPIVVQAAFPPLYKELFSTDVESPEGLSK
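Drosophila S2 cells stably expressing Gal4-DBD/mouse RORγ fusion under metallothionein promoter plus UAS-luciferase; compound 1 h, then 700 uM CuSO4 induction for 20 h at ambient temperature; inhibition read as reduced luminescence.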
LDHA block: qHTS assay for inhibitors of human lactate dehydrogenase; purified LDHA, NADH/diaphorase-resazurin fluorescence; hits give low values; activity change, % (values are at about 110 or 230 µM); 480,000 compounds, 0.15% hits; in the data active means activity change below about -30%; inconclusive means mostly about -25% to -30%;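 further: plate controls were DMSO wells for no effect and wells without enzyme for full effect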
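Human LDH5 (2 nM) was incubated with 0.06 mM NADH and 0.2 mM pyruvate for 5 min at room temperature in Tris pH 7.4. Remaining NADH was coupled through diaphorase/resazurin, and resorufin fluorescence was read at 0 and 20 min.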
Gal4-VP16 FLuc: VP16 counterscreen qHTS for inhibitors of ROR gamma transcriptional activity. Drosophila S2 Gal4-VP16 UAS-luciferase, luminescence, 20 h. Potency, µM (doses to about 53.6 µM), without a hit: at the highest dose activity, negative = inhibition, usual class: inhibitors. 310,000 compounds, 3.5% hits. AID 2546, 2010;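 further: Gal4-VP16 expression switched on by copper sulfate through the metallothionein promoter; potency means the concentration at half of the fitted maximal effect; nearly all actives have a fitted effect of over 50% in size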
IL1B secr inh: qHTS for Inhibitors of Inflammasome Signaling: IL-1-beta AlphaLISA Primary Screen; THP-1 LPS/ATP IL-1B secretion, AlphaLISA, 16 h; hits give low values; 360,000 compounds, 4.7% hits; activity change, % at 57.5 µM; in the data active means activity change below about -50%; inconclusive means mostly about -30% to -49%
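Secreted IL-1B measured by AlphaLISA bead assay after 16 h compound exposure of THP-1 cells; compounds (final up to 57.5 uM) added 1 h before LPS (250 ng/mL) and ATP (1.25 mM) stimulation; lower signal means less secretion.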
DT40 TDP1 no CPT: qHTS for Inhibitors of human tyrosyl-DNA phosphodiesterase 1 (TDP1): qHTS in cells in absence of CPT; DT40 Tdp1-/- hTDP1 cells, no CPT, ATP luminescence, 48 h; Potency, µM (top dose mostly 46.2 µM), inactives show top-dose activity change, negative = growth inhibition, hits mostly inhibitors; 420,000 compounds, 15% hits; AID 686978, 2013; further: potency means the concentration at half of the fitted maximal effect; nearly all actives have a fitted effect of over 55% in size
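Readout: luminescence from CellTiter-Glo after 30 min in the dark at RT. Cells: DT40 Tdp1-/- with stable hTDP1, 400/well. Exposure: compounds alone, ≥48 hr, 37 °C.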
TDP1 cell CPT: qHTS for Inhibitors of human tyrosyl-DNA phosphodiesterase 1 (TDP1): qHTS in cells in presence of CPT | chicken DT40 Tdp1-/-;hTDP1 cells + 20 nM CPT, ATP luminescence, 48 h | Potency, µM (doses to about 46.2 µM), without a hit: top-dose activity change, negative = growth inhibition, usual class: inhibitors | 420,000 compounds, 12% hits | AID 686979, 2013; further: potency means the concentration at half of the fitted maximal effect; nearly all actives have a fitted effect of over 55% in size
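Chicken DT40 Tdp1-/- cells complemented with human TDP1, 400 cells/well, exposed to compounds plus 20 nM camptothecin for at least 48 h at 37 C; viability read as ATP content by CellTiter-Glo luminescence.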
* = called active by the depositor; ? = inconclusive; nt = no result shown; [ ] = remark or other dose. Unless noted, the call rests on the fitted dose curve; in most records, active means well fitted curve in the direction sought with a large enough effect; inconclusive means small, poorly fitted or top-dose-only effect, or another doubt; inactive means no such curve, though single readings can be large; an effect the other way counts as inactive or inconclusive. Unless noted, on the % scale 0 is the no-effect control and ±100 the full control effect.

SMILES	RORg inh	LDHA block	Gal4-VP16 FLuc	IL1B secr inh	DT40 TDP1 no CPT	TDP1 cell CPT
Cc1ccc(-c2nn(CCC(=O)O)cc2/C=C\C(=O)c2ccc(Br)cc2)cc1	?	0.5	19.0%[10 µM]	-25.1	?	11.6µM*
S=C(Nc1ccc(Oc2ccccc2)cc1)NC1CCCCCC1	1.78µM*	-3.5	3.16µM*	-75.9*	23.1µM*	20.6µM*
COC(=O)C(C)Oc1c(Br)cc(C=O)cc1OC (stereo unspecified)	nt	3.7	nt	nt	nt	nt
CC1(C)Nc2cccc3c(N=Nc4ccc(N=Nc5ccccc5)c5ccccc45)ccc(c23)N1	nt	-4.2	nt	nt	11.2µM*	?
Cc1cccc(C(=O)NC(=S)Nc2ccc(S(=O)(=O)N(C)c3ccccc3)cc2)c1	11.2µM*	3.6	?	23.8	13µM*	?
Cn1nc(CC(=O)NC2CCCC2)c2ccccc2c1=O	nt	6.3	nt	nt	nt	nt
Cc1c(C(=O)N2CCCC2)c(S(=O)(=O)N2c3ccccc3CC2C)c(C)n1C (stereo unspecified)	nt	-4.0	nt	nt	nt	nt
O=C(NCCCN1CCCCC1)c1[nH]c2ccccc2c1Sc1ccc(Cl)cc1	nt	3.9	nt	nt	20.6µM*	20.6µM*
COc1cc(-c2cc(=O)c3c(O)cc(O)cc3o2)ccc1O	8.7%	0.4	4.7%	-63.8*	?	20.6µM*
C=C(C)[C@@H]1CC=C(CN2CCC(N3CCC(C(=O)N4CCCC4)CC3)CC2)CC1	?	-0.8	?	-61.6*	20.6µM*	20.6µM*
Cc1ccc(NC(=O)c2ccc(=O)n(CCOc3ccccc3)n2)c(Br)c1	nt	1.3	nt	nt	nt	nt
CCOC(=O)c1scc(-c2ccc(C)cc2)c1S(=O)(=O)Nc1ccccc1C	nt	9.7	nt	nt	nt	nt
COc1ccc(Br)cc1S(=O)(=O)NCCN(C)C	nt	-9.1	nt	nt	nt	nt
CN(C)CCCn1c(=O)n(C2CCCCC2)c(=O)c2c3c(sc21)CCCCC3	nt	7.3	nt	?	-24.5%	?
Cc1cc(CN2CCN(c3cccc(C)c3C)CC2)cs1	nt	2.9	nt	nt	14.6µM*	23.1µM*
NC(=O)c1ccc(CNC(=O)c2ccccc2Nc2ccccc2)cc1	nt	-0.9	nt	nt	nt	nt
Cc1ccc(C)c(S(=O)(=O)Nc2ccc(S(=O)(=O)C3CCCC3)cc2)c1	nt	-5.0	nt	nt	nt	nt
Cc1cc(-c2n[nH]c(=S)n2/N=C/c2cccs2)n[nH]1	-9.9%	-3.3	?	-26.6	-2.9%	-12.3%
CCCS(=O)(=O)c1c(S(=O)(=O)CCC)c2c(N)cccn2c1C(=O)c1ccc(OC)cc1	13.0%	24.6	2.2%	-15.7	-17.5%	-23.2%
Cc1ccc(NC(C)c2cc(Cl)ccc2O)cc1 (stereo unspecified)	?	-0.2	12.6µM*	-26.6	-18.6%	-18.2%
COC(=O)C1C(=O)c2c([nH]c(C(=O)OCC3CCCO3)c2C)CC1C (stereo unspecified)	-17.7%	7.1	-6.4%	-11.4	-29.5%	16.4µM*
COc1ccc(OC)c(Nc2ncc3c(n2)CCN(Cc2cc(OC)c(OC)c(OC)c2)C3)c1	nt	2.0	nt	nt	7.31µM*	5.8µM*
O=C(Nn1cnnc1)c1ccc(Cl)cc1Cl	nt	3.2	nt	nt	nt	nt
Cc1ccc(C)c(SCC(=O)OC/C(O)=C(\C#N)c2nc3ccccc3[nH]2)c1	10µM*	0.7	?	-97.3*	?	?
O=C(O)c1ccc(N/N=C/c2c[nH]c3ccccc23)cc1	0.0355µM*	-0.5	0.316µM*	13.9	5.7%	1.0%
SMILES	RORg inh	LDHA block	Gal4-VP16 FLuc	IL1B secr inh	DT40 TDP1 no CPT	TDP1 cell CPT
Cc1cccc(NS(=O)(=O)c2ccc3c(c2)CCN3C(=O)C2CCC2)c1	nt	-2.4	nt	nt	18.4µM*	18.4µM*
CC(c1ccccc1)N1C(=O)/C(=C/c2ccncc2)SC1=S (stereo unspecified)	?	-20.4	15.8µM*	-50.1*	23.1µM*	?
CCOC(=O)C1=C(Cn2cnc3ccccc32)NC(=O)NC1c1cc(C)ccc1C (stereo unspecified)	-29.6%	1.6	-1.6%	-2.1	23.1µM*	25.9µM*
COc1ccc(-c2noc(N3CCC(C(=O)Nc4ccccc4OC)CC3)n2)cc1	-1.8%	-4.7	-17.4%	-25.4	?	?
CC(CCc1ccc2c(c1)OCO2)NN (stereo unspecified)	nt	nt	nt	nt	2.3%	14.0%
Cc1nc(NC(C)C)c2oc3ccccc3c2n1	-24.8%	-1.4	?	?	13µM*	?
Cc1cc(C)n(-c2nc3c(c(=O)n(CC(N)=O)c(=O)n3C)n2CCCc2ccccc2)n1	nt	-7.4	nt	nt	nt	nt
N#Cc1ccc(/C=N/Nc2ccccc2C(F)(F)F)cc1	nt	0.3	nt	nt	nt	nt
Cc1ccc(-c2nnc(SCC(=O)N(C)C)nc2-c2ccc(C)cc2)cc1	34.4%	1.3	-1.8%	-0.3	23.1µM*	?
O=C(CSc1nc2nc[nH]c2c(=O)[nH]1)Nc1ccc(Br)cc1	nt	-2.2	nt	nt	nt	nt
CCC(C)(C)NC(=O)C1CCN(S(=O)(=O)c2ccc3c(c2)CCCN3C(C)=O)CC1	nt	-5.0	nt	nt	-0.2%	2.5%
Cc1ccc(Nc2c(-c3ccncc3)nc3ccc(C)cn23)cc1	nt	0.7	nt	nt	?	16.4µM*
O=C(Cn1nc(N2CCN(c3ccccc3)CC2)ccc1=O)NC1CC1	nt	-3.1	nt	nt	nt	nt
CCN1CCN(c2nc3ccccc3nc2C(C#N)S(=O)(=O)c2cccc(C)c2)CC1 (stereo unspecified)	nt	3.9	nt	nt	nt	nt
Cc1nc(NC(=O)c2ccccc2)sc1-c1csc(Nc2ccc(Cl)cc2)n1	-0.4%	nt	1.7%	nt	nt	nt
Clc1ccccc1OCc1nn2c(-c3ccncc3)nnc2s1	40.9%	-8.3	3.6%	-19.4	?	-29.9%
[N-]=[N+]=N[C@@H](CCN1CC[C@H](NC(=O)OCc2ccccc2)CCC1=O)c1ccccc1	9.7%	-2.0	-6.1%	17.4	?	?

Screening data from PubChem BioAssay.
